Screening results deposited in PubChem by several laboratories.
HIF act – HIF pathway transcriptional activation; U2OS HRE-luciferase reporter, luminescence; normalized: DMSO 0%, desferrioxamine 100%; AID 1910; 0.32% of 300,000 active; activation, % at 7.5 µM (by protocol);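 active means mean activation of at least 10% of the iron chelator positive control signal, with at least half of replicates also reaching 10%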
ALR inh – inhibitors of human sulfhydryl oxidase ALR; P55789; purified ALR, DTT oxidation, H2O2 HRP-luminol luminescence; inhibition, % (test concentration not listed); 3.8% of 290,000 active; AID 485317;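 active means mean replicate inhibition above about 79%, with every replicate also reaching it, limit read from the data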
Target sequence (P55789 whole entry, looked up): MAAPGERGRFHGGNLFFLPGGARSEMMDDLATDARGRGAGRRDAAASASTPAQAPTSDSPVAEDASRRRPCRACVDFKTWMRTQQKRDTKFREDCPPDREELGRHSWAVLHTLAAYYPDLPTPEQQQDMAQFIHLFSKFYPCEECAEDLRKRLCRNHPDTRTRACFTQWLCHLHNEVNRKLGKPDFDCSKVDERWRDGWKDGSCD
SUMO Mot1 rescue – SUMOylation pathway inhibition by Mot1-301 growth rescue; S. cerevisiae Mot1-301 growth rescue, ATP luminescence, 38.5C; percent above DMSO median, 100 means doubled; growth rescue, % at 18.8 µM; 1% of 320,000 active;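 active means every valid replicate shows activation above 250% relative to neutral control wells; inactive means the rest, any valid replicate at or below 250%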;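 further: OY570 slx delta 5 strain wells were the positive control but not used for scaling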
M18AAP inhibitor – PfM18AAP enzyme inhibition. recombinant PfM18AAP, H-Glu-NHMec fluorogenic cleavage. inhibition, % at 7.35 µM. 1.2% of 290,000 active;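 active means inhibition above the campaign mean inhibition over all tested compounds plus 3 SD, cut at about 28% in these data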;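 further: 0% = plate median of test compound wells and 100% = 2 mM ZnCl2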
Starred values were filed as active, the others as inactive; / = no result shown. Only some compounds are listed: those with a hit (about 5.3% of all), similar ones and a draw of the others.

SMILES	HIF act	ALR inh	SUMO Mot1 rescue	M18AAP inhibitor
Cc1sc2ncnc(N(C)Cc3ccco3)c2c1C	-0.4	-3.5	-2.2	5.1
N#CCC(=O)Nc1ccc(C(=O)NNC(=S)NC2CCCCC2)cc1	/	93.8*	3.6	/
COc1ccc(C)cc1N(CC(=O)N1CCCCCC1)S(=O)(=O)c1ccccc1	-0.2	-16.0	-5.7	3.3
O=C(CCC(=O)OCC(=O)c1ccc(Br)cc1)Nc1ccc(Br)c2cccnc12	0.3	-0.6	-12.4	1.4
COc1cccc(-n2cnc3cccc(N)c32)c1	/	87.1*	0.6	-3.6
O=C1CCC(/C=C/c2ccccc2)=NN1Cc1ccccc1Cl	-0.6	-14.4	32.9	4.3
N#CCSc1ccc2nc(-c3ccccc3)cn2n1	6.5	-10.5	-9.1	2.6
CN(C)CCCN1c2ccccc2Sc2ccc(C(F)(F)F)cc21	-0.4	97.9*	14.0	-6.1
Cc1nc(C)c(CC(=O)N/N=C/c2ccc(O)cc2)c(=O)[nH]1	0.1	90.1*	9.3	-10.6
CC1Oc2ccccc2C=C1C1/C(=C(/O)c2ccccc2)C(=O)C(=O)N1CCCN(C)C (configuration not stated)	-3.0	-7.4	285.8*	1.5
COc1ccccc1CNC(=O)CN1C(=O)NC2(CCCc3sccc32)C1=O (configuration not stated)	/	-0.7	-6.1	/
O=c1cc(-c2ccc([N+](=O)[O-])cc2)c2ccc(O)cc2o1	0.0	-33.6	-7.2	7.6
O=C(Cn1cnc2ccccc2c1=O)N1CCN(S(=O)(=O)c2ccc(F)cc2)CC1	/	-4.6	-4.6	/
CCN(CC)c1ccc(N)cc1	/	96.6*	23.3	/
COc1ccc(NC2=Nc3ccccc3CC2)cc1	1.8	-2.8	-5.1	-3.0
Cc1cc(C)c(C)c(S(=O)(=O)N(C)C2CCN(C)CC2)c1C	-0.1	3.6	-1.0	-1.3
Cc1cc(N)ccc1-c1cc2ccccc2oc1=O	0.9	98.5*	12.9	1.1
COC(=O)c1ccc(C(=O)NC2CCCc3c2cnn3-c2cc(F)cc(F)c2)nc1 (configuration not stated)	2.1	-2.3	-22.3	1.1
O=C(NCc1n[nH]c(=S)n1-c1ccc(Br)cc1)c1ccc(S(=O)(=O)N2CCCC2)cc1	-0.5	91.2*	83.2	22.6
C/C(N)=C(/C#N)C(=O)COC(=O)c1ccc(OCC2CCCO2)cc1 (configuration not stated)	2.0	/	-2.6	-10.2
Cc1cc(C)c(OCCNC(=O)c2ccccc2Sc2ccccc2C#N)c(C)c1	-0.3	-0.7	-3.3	-1.9
Cn1c(=O)c2c(ncn2CC(=O)OCCCC(=O)c2ccc(Br)cc2)n(C)c1=O	/	-1.7	-13.0	/
CCOc1ccc(C(=O)OCC(=O)N2CC(C)OC(C)C2)cc1OCC (configuration not stated)	-0.8	-2.2	-9.5	-0.2
O=C(c1ccccc1)c1cccn1CC(=O)N1CCN(C2CCCCC2)CC1	-0.4	-10.0	-6.5	4.1
COc1ccc(N(CC(=O)O)S(=O)(=O)c2c(C)n[nH]c2C)cc1	-0.8	-1.7	-18.3	-0.1
SMILES	HIF act	ALR inh	SUMO Mot1 rescue	M18AAP inhibitor
CC(C)c1ccc(NC2CCCN(C(=O)CCN3CCOCC3)C2)cc1 (configuration not stated)	0.1	55.3	48.2	-2.4
COc1ccc(-c2cc3ccc(O)cc3oc2=O)cc1OC	1.5	98.6*	-4.8	6.5
O=C1Nc2ccc([N+](=O)[O-])cc2OC1CCN1CCN(c2ccccc2)CC1 (configuration not stated)	-0.7	94.4*	36.0	-0.1
Cc1ccc([N+](=O)[O-])cc1S(=O)(=O)Nc1ccc(N2CCOCC2)cc1	0.0	98.5*	-31.7	6.4
COc1ccc(/C(C)=N/NC(=O)c2cc(-c3cccnc3)nc3ccccc23)cc1	0.0	-29.6	4.2	-1.4
O=C(c1cc(-c2ccc(O)cc2)on1)N1CCCCCC1	1.0	99.3*	3.2	9.3
Cc1ccc(/C(N)=N/OC(=O)c2cccs2)cc1	0.7	86.2*	0.3	0.5
CCC(C)[C@H](NC(=O)NCc1ccc(S(N)(=O)=O)cc1)C(=O)O (some centres not stated)	0.1	-0.3	-13.3	-1.4
O=C(CSc1nnc2n1CCCN2)c1ccc([N+](=O)[O-])cc1	0.4	97.4*	9.8	5.9
COCCn1c(SCCN2CCOCC2)nc2c1c(=O)[nH]c(=O)n2C	0.0	/	-17.7	29.5*
COCCNC(=O)c1onc(CSc2ccc(C)c(C)c2)c1C(=O)O	-1.3	90.4*	14.2	-7.6
CCCc1cc(=O)[nH]c(SCC(=O)NCCN2C(=O)CSC2=O)n1	/	4.0	-4.6	/
CCN(CC)c1ccc(/C=C/c2cccc[n+]2C)c(OC)c1	3.7	98.7*	0.6	5.4
CC(C)(C=O)C1=CC(=O)c2ccccc2C1=O	/	96.0*	180.5	-4.1
CC(C(=O)Nc1ccc(S(N)(=O)=O)cc1)N1CCc2ccccc21 (configuration not stated)	0.0	98.8*	41.3	-8.5
CCSc1nc2ccccc2c(=O)n1-c1c(C)n(C)n(-c2ccccc2)c1=O	0.0	-6.1	10.4	-7.4
CCN(CCNC(=O)CN(C)S(=O)(=O)c1cccc2nsnc12)c1ccccc1	/	98.4*	-11.8	19.1
Cn1c(N)c(C(=O)COC(=O)[C@H](Cc2ccccc2)N2C(=O)c3ccccc3C2=O)c(=O)n(C)c1=O	0.1	1.6	-2.6	-7.5
COc1cc(/C=N/NC(=O)c2ccc(COc3ccccc3Cl)o2)cc(Br)c1O	-0.3	/	-4.0	7.8
CCCCN(C)S(=O)(=O)c1ccc(C(=O)Nc2nnc(C3=COCCO3)o2)cc1	0.0	91.1*	2.5	5.5
Cc1nc2ccccc2n2c(-c3ccccc3)c3c(=O)n(C)c(=O)n(C)c3c12	212.0*	16.8	-12.5	-10.6
COC(=O)c1ccc(NC(=O)CSc2nnc(-c3cccnc3)o2)cc1	-14.7	99.3*	-9.1	/
COCCCNC(=S)NNC(=O)Cn1nc(C)c(Br)c1C	-0.2	51.2	16.7	29.5*
COc1cccc(N2CCN(C(=O)c3ccc(CS(=O)c4ccc(Cl)cc4)o3)CC2)c1 (configuration not stated)	-1.1	87.9*	-16.9	-2.5
CCOCCCNCC(=O)Nc1ccccc1N1CCOCC1	/	97.0*	5.5	-2.0
SMILES	HIF act	ALR inh	SUMO Mot1 rescue	M18AAP inhibitor
C=CCN1CC(O)=C(c2nc3ccccc3[nH]2)C1=N	0.6	83.5*	-2.1	4.9
Cc1c(Br)cnn1C(C)C(=O)N1CCN(c2ccc(F)cc2)CC1 (configuration not stated)	/	94.0*	-12.7	/
CCOC(=O)c1c2ccccc2[n+]([O-])n1CCO	0.9	-3.4	-9.1	/
CCCCCN1C2=NCCN2c2ccccc21	-0.3	96.3*	-10.8	-1.1
Cc1ccc(S(=O)(=O)c2nc(NN(C)C)sc2Cl)cc1	0.3	97.1*	11.0	11.8
Cc1ccc(N=c2oc3cc(O)ccc3cc2C(N)=O)cc1	2.6	95.7*	/	2.3
COc1ccccc1NCCC(=O)OCC(=O)NC1CCCCC1	-0.3	98.7*	-2.8	22.9
CC(C)c1ccc(NC(=O)CSc2nc(=O)n(CCCN3CCOCC3)c3c2CCC3)cc1	0.2	98.5*	-1.4	/
